Rows were chosen to be rich in hits. Some 15% of all compounds tested hit in one or more screens of this group.
VP16 counter = VP16 counterscreen qHTS for inhibitors of ROR gamma transcriptional activity. Drosophila S2 Gal4-VP16 UAS-luciferase, luminescence, 20 h. Potency, µM (highest dose often 53.6 µM), without a hit: top-dose activity, negative = inhibition, most hits filed as inhibitors. hit rate 3.5% among 310,000;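 also: Gal4-VP16 expression switched on by copper sulfate through the metallothionein promoter; nearly all actives have a fitted effect of over 50% in size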
TDP1 cell noCPT = qHTS for Inhibitors of human tyrosyl-DNA phosphodiesterase 1 (TDP1): qHTS in cells in absence of CPT. Potency, µM (top dose mostly 46.2 µM), without a hit: at the highest dose activity change, negative = growth inhibition, usual class: inhibitors. hit rate 15% among 420,000. DT40 Tdp1-/- hTDP1 cells, no CPT, ATP luminescence, 48 h; also: nearly all actives have a fitted effect of over 55% in size
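Luminescent ATP content (CellTiter-Glo) served as the growth readout. Knockout chicken DT40 cells expressing human TDP1 were exposed to compounds without camptothecin for a minimum 48 hr at 37 °C.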
RORg inh = qHTS for inhibitors of ROR gamma transcriptional activity; Potency, µM (top dose mostly 53.6 µM), for inactives: at the highest dose activity change, negative = inhibition, hits mostly inhibitors; hit rate 5.4% among 310,000; Drosophila S2 Gal4-RORgamma UAS-luciferase reporter, 20 h; Nuclear receptor ROR-gamma (Mus musculus), P51450; AID 2551, 2010; also: nearly all actives have a fitted effect of over 60% in size
Target sequence (P51450 whole entry, looked up, the tested form may be a part): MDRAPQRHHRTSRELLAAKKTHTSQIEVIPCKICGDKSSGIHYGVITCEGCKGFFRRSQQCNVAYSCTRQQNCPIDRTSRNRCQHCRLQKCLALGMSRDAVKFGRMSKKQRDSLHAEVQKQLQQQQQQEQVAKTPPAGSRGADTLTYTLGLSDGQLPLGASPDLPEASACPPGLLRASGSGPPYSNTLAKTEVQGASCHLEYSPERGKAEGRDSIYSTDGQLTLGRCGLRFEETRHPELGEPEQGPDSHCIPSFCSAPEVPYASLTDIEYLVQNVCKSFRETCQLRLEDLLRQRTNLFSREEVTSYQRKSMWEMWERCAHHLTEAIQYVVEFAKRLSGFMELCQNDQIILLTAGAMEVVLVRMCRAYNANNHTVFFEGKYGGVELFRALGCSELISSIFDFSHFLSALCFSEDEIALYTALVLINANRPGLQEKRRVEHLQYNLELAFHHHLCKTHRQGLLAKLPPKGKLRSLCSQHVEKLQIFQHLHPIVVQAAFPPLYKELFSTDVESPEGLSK
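Drosophila Schneider cells stably carrying a metallothionein-driven Gal4 DBD–ROR gamma fusion and a UAS-Photinus luciferase reporter were exposed to compound for 1 hr, then induced with copper sulfate (700 uM final) for 20 hr at ambient temperature before luminescence reading.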
12-LOX inh = Primary qHTS assay for inhibitors of human arachidonate 12S-lipoxygenase (ALOX12): Round 2; purified 12hLO, xylenol orange hydroperoxide absorbance; hit rate 1.1% among 580,000; Potency, µM (doses to about 108 µM), for inactives: top-dose activity change, negative = inhibition, actives largely listed as inhibitors; Polyunsaturated fatty acid lipoxygenase ALOX12 (Homo sapiens), P18054; AID 1671190, 2021
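Hydroperoxide product was detected by ferrous iron/xylenol orange as the 573 to 405 nm absorbance ratio. Arachidonic acid at 40 uM (final) was turned over for 30 min at room temperature by 150 nM human 12hLO, pH 7.0 Hepes buffer, after 15 min compound preincubation.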
ELG1 repair inh = qHTS screen for small molecules that inhibit ELG1-dependent DNA repair in human embryonic kidney (HEK293T) cells expressing luciferase-tagged ELG1; AID 504467, 2011; Potency, µM (highest dose often 46.1 µM), for inactives: top-dose activity change, negative = inhibition, actives largely listed as inhibitors; hit rate 2.3% among 330,000; HEK293T ELG1-luciferase reporter, luminescence, 16 h; DNA damage induced by 5-fluorouridine; also: nearly all actives have a fitted effect of over 55% in size
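Luminescence from the luciferase reporter, measured 30 min after ONE-Glo reagent at room temperature, was the read-out. Beforehand, 2,000 cells per well were exposed for 16 hr at 37 °C to 5-fluorouridine together with compound or vehicle.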
DT40 TDP1 CPT = qHTS for Inhibitors of human tyrosyl-DNA phosphodiesterase 1 (TDP1): qHTS in cells in presence of CPT; hit rate 12% among 420,000; Potency, µM (highest dose often 46.2 µM), inactives show top-dose activity change, negative = growth inhibition, hits mostly inhibitors; chicken DT40 Tdp1-/-;hTDP1 cells + 20 nM CPT, ATP luminescence, 48 h; also: nearly all actives have a fitted effect of over 55% in size
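Chicken DT40 Tdp1-/- cells complemented with human TDP1, 400 cells/well, exposed to compounds plus 20 nM camptothecin for at least 48 h at 37 C; viability read as ATP content by CellTiter-Glo luminescence.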
Numbers without * were called inactive; ? = inconclusive; . = no result shown; [ ] = dose if it differs, or a comment. Calls follow the shape of the dose curve; as a rule, active = well fitted curve in the direction sought with a large enough effect; inconclusive = small, poorly fitted or top-dose-only effect, or another doubt; inactive = no such curve, though single readings can be large; an effect the other way counts as inactive or inconclusive. % is scaled to controls: 0 for no effect and ±100 for the full control effect; potency is read from the fitted curve at half-maximal effect.

SMILES	VP16 counter	TDP1 cell noCPT	RORg inh	12-LOX inh	ELG1 repair inh	DT40 TDP1 CPT
CC1CC(C)CN(S(=O)(=O)c2cccc(C(=O)N3CCN(c4ccc(F)cc4)CC3)c2)C1 (centres undefined)	.	21µM*	.	0%	-24%	?
CN(C(=O)CSc1nc2ccc(NC(=O)c3cccc(F)c3)cc2s1)c1ccccc1	.	6.5µM*	.	-7%	.	8.2µM*
CCOC(=O)c1ccc(NC(=O)CCS(=O)(=O)c2cc(-c3cc(C)no3)ccc2OC)cc1	.	.	.	-7%	.	.
CCc1ccc(-c2nc(SCC(=O)NCC3CCCO3)c(-c3ccc(C)cc3)[nH]2)cc1 (centres undefined)	.	?	.	-10%	.	-16%
Cc1nn2c([nH]c(=O)c3ccccc32)c1C=O	11µM*	-2%	4.5µM*	-12%	-13%	?
COc1ccc(C2=NS(=O)(=O)N(C)C(C(=O)N3CCc4ccccc4C3)=C2)cc1OC	?	9.2µM*	?	143%	18µM*	18µM*
CCCc1ncncc1C(=O)NC1CC(c2nnc(CO)n2C2CC2)C1 (centres undefined)	.	.	.	77%	.	.
CCc1ccc(NC(=O)Nc2cc(C(=O)NCC3CCCO3)ccc2N2CC3CC(C2)c2cccc(=O)n2C3)cc1 (centres undefined)	7%	17%	17%	0%	2%	-15%
COc1ccc(CCNC(=O)C(=O)NCc2n[nH]c(=O)c3ccccc23)cc1	.	.	.	-3%	.	.
O=C(Cc1c[nH]c2ccccc12)N1CCN(S(=O)(=O)c2cc(F)ccc2F)CC1	.	.	.	91%	.	.
COc1ccc(-c2noc([C@@H]3CCCN3C(=O)c3ccccc3F)n2)cc1OC	.	.	.	24%	.	.
Cc1cccc(C(=O)N2CCC(=O)N([C@H](COCc3ccccc3)Cc3ccccc3)CC2)c1	-2%	?	37%	-6%	.	?
COc1ccc(NC(=O)CN2C(=O)COc3ccc(S(=O)(=O)N4CCCCC4)cc32)c(OC)c1	-11%	?	32%	-13%	-8%	15µM*
COc1ccc(NC(=O)CSc2nnc3ccc(-c4ccncc4)nn23)cc1	.	?	.	15%	8.2µM*	-19%
COc1ccc(C2c3c(ncn(Cc4ccco4)c3=N)Oc3ccc4ccccc4c32)cc1 (centres undefined)	8.9µM*	16µM*	18µM*	?	-7%	?
COc1ccc(CCNC(=O)C(C(=O)c2ccc(F)cc2)n2ccccc2=O)cc1OC (centres undefined)	-11%	6.5µM*	-11%	-1%	13%	?
Cc1ccc(/C=N/NC(=O)c2ccccc2OCc2cccc(Br)c2)o1	4%	7.3µM*	?	-29%	?	6.5µM*
CCOC(=O)Cc1csc(NC(=O)/C=C/c2ccc(OC)cc2)n1	?	21µM*	?	-15%	?	10µM*
N/C(=N\c1nc2ccccc2o1)NC(=O)/C=C/c1ccccc1	-20%	18µM*	-42%	14%	-16%	?
CCn1ccc(C(=O)N2[C@@H]3CC[C@H]2CC(NC(=O)c2ccncc2)C3)n1 (some centres undefined)	.	.	.	63%	.	.
COc1ccc(CNC(=O)C2CCN(c3nnc(-n4c(C)ccc4C)s3)CC2)c(OC)c1	.	16µM*	.	-7%	.	?
C=CCN1CN(CCc2ccccc2)CNC1=S	16µM*	-7%	1.6µM*	0%	4%	-3%
O=C(CCc1nc(-c2ccccc2)no1)NC1CCCCCC1	.	-17%	.	0%	5%	-29%
CCC1(c2ccccc2)NC(=S)N(c2ccc(C)cc2)N1 (centres undefined)	?	-7%	5µM*	?	?	-1%
Cc1cc(C(=O)COC(=O)c2ccc(N)c([N+](=O)[O-])c2)c(C)n1Cc1ccc2c(c1)OCO2	1%	?	0%	-3%	13%	?
SMILES	VP16 counter	TDP1 cell noCPT	RORg inh	12-LOX inh	ELG1 repair inh	DT40 TDP1 CPT
Cc1ccc(C(=O)N/C(N)=N/c2nc3ccccc3o2)cc1	0%	?	-28%	10%	?	?
CCOc1nc2ccccc2nc1N1CCC(C(=O)Nc2ccc(OC)cc2OC)CC1	.	.	.	-3%	.	.
O=c1[nH]c(CN2CCCCCCC2)nc2ccsc12	.	.	.	5%	.	.
COc1ccc(-c2ccnc(-c3ccncc3)n2)cc1	-5%	16µM*	-14%	?	8%	?
O=c1oc(-c2ccco2)nc2c1cnn2-c1ccccc1	?	?	0%	-18%	1%	?
COc1cc(CN(C(=O)c2ccc(OC(C)C)cc2)c2ccccn2)cc(OC)c1OC	.	4.1µM*	.	-6%	.	2.3µM*
COCCCNC(=O)C(=O)Nc1cc2c3c(c1)CCC(=O)N3CCC2	6%	13%	-9%	10%	?	1%
COc1cc2ncnc(NCc3ccccc3C)c2cc1OC	10%	?	11%	1%	?	?
COc1ccc(-c2ccc(C(C)=O)cc2)cc1C1C2C=CCCC2(C)C(=O)N1Cc1ccccc1 (centres undefined)	-10%	.	29%	.	.	.
COc1cccc(-c2cc(C(F)(F)F)n3nc(N)nc3n2)c1	-3%	?	4%	0%	-1%	-21%
CSc1ccc(Cn2c(C)c(C(=O)NCc3cccc(C)c3)sc2=O)cc1	.	?	.	1%	.	23µM*
O=C(NCC1CCCO1)C(C(=O)c1ccc(F)cc1)n1ccccc1=O (centres undefined)	?	23µM*	2%	?	5%	?
CCOC(=O)CCn1c(=O)c2c(nc(Br)n2Cc2ccccc2)n(C)c1=O	-12%	-51%	0%	-1%	?	-15%
O=C1N[C@@H](Cc2ccccc2)C(=O)N2[C@@H]1C[C@@]1(Br)c3ccccc3N(S(=O)(=O)c3ccccc3)[C@@H]21	.	-26%	.	91%	.	-18%
CCn1c(C)nc([N+](=O)[O-])c1C(=O)O	-1%	8%	0%	?	20%	3%
CC(C)c1ccc(/C=C2\NC(=S)N(Cc3cccnc3)C2=O)cc1	-21%	?	7.9µM*	-2%	-10%	?
Cc1ccc(S(=O)(=O)N2CCCC2CNC(=O)C(=O)Nc2ccc(F)cc2F)cc1 (centres undefined)	.	15µM*	.	10%	-21%	23µM*
CCCCn1c(=O)[nH]c(=O)c2c1nc(CSc1nccn1-c1cc(C)cc(C)c1)n2C	.	.	.	2%	.	.
CN1CCCN(c2ncnc3scc(-c4ccc(F)cc4)c23)CC1	4%	?	24%	-2%	10%	-21%
CCOC(=O)c1cccc(OCc2ccc(C#N)cc2)c1	.	.	.	-2%	.	.

Assay outcomes as filed in PubChem.
